# “And” between values parts separate entries of the source, which are not always exact repeats. Equal values may be shown once. About 2,000 (36%) of roughly 5,500 compounds were called active. Roughly 18% stayed inconclusive and do not appear here. Cut-off read from the data, not from the text of the source: active = normalized growth mostly below about 0.91 (no sharp cut-off); inconclusive = no clear call, values can overlap the other calls; inactive = mostly above about 0.92. The list shows a part of the results.
# Test: chemical genetic growth profiling, strain panel (AID 1159580);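 note: tested at 20 µM; growth read once vehicle control cultures reached saturation at 30 °C; 1 = growth at the plate median or of vehicle wells; lower values mean less growth of the strain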
# Details: S. cerevisiae deletion strains, growth OD
structure (smiles),measurement,setting,value
COC(=O)C1=C(C)NC(C)=C(C(=O)OC)C1c1ccccc1[N+](=O)[O-],normalized growth,"locus YAL021C, strain ccr4, stronger effect = lower value",0.829 (active)
same,normalized growth,"locus YAL026C, strain drs2, stronger effect = lower value",0.812 (active)
same,normalized growth,"locus YAL030W, strain snc1, stronger effect = lower value",0.896 (active)
same,normalized growth,"locus YAL040C, strain CLN3, stronger effect = lower value",0.993 (inactive)
same,normalized growth,"locus YBL061C, strain skt5, stronger effect = lower value",0.9 (active)
same,normalized growth,"locus YBR009C, strain hhf1, stronger effect = lower value",0.863 (active)
same,normalized growth,"locus YBR021W, strain FUR4, stronger effect = lower value",0.996 (inactive)
same,normalized growth,"locus YBR023C, strain chs3, stronger effect = lower value",0.91 (active)
same,normalized growth,"locus YBR171W, strain sec66, stronger effect = lower value",0.975 (inactive)
same,normalized growth,"locus YBR229C, strain ROT2, stronger effect = lower value",0.998 (inactive)
same,normalized growth,"locus YBR231C, strain swc5, stronger effect = lower value",0.836 (active)
same,normalized growth,"locus YBR279W, strain paf1, stronger effect = lower value",0.887 (active)
same,normalized growth,"locus YCL011C, strain gbp2, stronger effect = lower value",0.907 (active)
same,normalized growth,"locus YCL016C, strain dcc1, stronger effect = lower value",0.943 (inactive)
same,normalized growth,"locus YCL029C, strain bik1, stronger effect = lower value",0.97 (inactive)
same,normalized growth,"locus YCL061C, strain MRC1 (second series), stronger effect = lower value",0.829 (active)
same,normalized growth,"locus YCL061C, strain MRC1, stronger effect = lower value",0.933 (inactive)
same,normalized growth,"locus YCL069W, strain vba3, stronger effect = lower value",0.947 (inactive)
same,normalized growth,"locus YCR088W, strain abp1, stronger effect = lower value",0.955 (inactive)
same,normalized growth,"locus YDL005C, strain med2, stronger effect = lower value",0.974 (inactive)
same,normalized growth,"locus YDL035C, strain GPR1, stronger effect = lower value",0.725 (active)
same,normalized growth,"locus YDL040C, strain nat1, stronger effect = lower value",0.98 (inactive)
same,normalized growth,"locus YDL074C, strain BRE1, stronger effect = lower value",0.905 (inactive)
same,normalized growth,"locus YDL101C, strain DUN1, stronger effect = lower value",1.01 (inactive)
same,normalized growth,"locus YDL134C, strain PPH21, stronger effect = lower value",0.783 (active)
same,normalized growth,"locus YDL185W, strain tfp1, stronger effect = lower value",0.938 (inactive)
same,normalized growth,"locus YDL192W, strain arf1, stronger effect = lower value",0.85 (active)
same,normalized growth,"locus YDR001C, strain nth1, stronger effect = lower value",0.975 (inactive)
same,normalized growth,"locus YDR069C, strain doa4, stronger effect = lower value",0.719 (active)
same,normalized growth,"locus YDR101C, strain arx1, stronger effect = lower value",0.963 (inactive)
same,normalized growth,"locus YDR137W, strain rgp1, stronger effect = lower value",0.953 (inactive)
same,normalized growth,"locus YDR159W, strain sac3, stronger effect = lower value",0.918 (inactive)
same,normalized growth,"locus YDR162C, strain NBP2, stronger effect = lower value",0.388 (active)
same,normalized growth,"locus YDR195W, strain ref2",0.999 (inactive)
same,normalized growth,"locus YDR297W, strain sur2, stronger effect = lower value",0.854 (active)
same,normalized growth,"locus YDR318W, strain mcm21, stronger effect = lower value",0.827 (active)
same,normalized growth,"locus YDR334W, strain swr1, stronger effect = lower value",0.904 (inactive)
same,normalized growth,"locus YDR335W, strain msn5, stronger effect = lower value",0.969 (inactive)
same,normalized growth,"locus YDR363W, strain ESC2, stronger effect = lower value",0.992 (inactive)
same,normalized growth,"locus YDR388W, stronger effect = lower value",0.933 (inactive)
same,normalized growth,"locus YDR392W, strain spt3, stronger effect = lower value",0.73 (active)
same,normalized growth,"locus YDR502C, strain sam2, stronger effect = lower value",0.876 (active)
same,normalized growth,"locus YEL003W, strain gim4, stronger effect = lower value",0.895 (active)
same,normalized growth,"locus YEL037C, strain rad23, stronger effect = lower value",0.934 (inactive)
same,normalized growth,"locus YEL061C, strain CIN8 (second series), stronger effect = lower value",0.966 (inactive)
same,normalized growth,"locus YEL061C, strain CIN8, stronger effect = lower value",0.918 (active)
same,normalized growth,"locus YER002W, strain NOP16, stronger effect = lower value",1 (inactive)
same,normalized growth,"locus YER015W, strain faa2, stronger effect = lower value",0.828 (active)
same,normalized growth,"locus YER016W, strain bim1, stronger effect = lower value",0.944 (inactive)
same,normalized growth,"locus YER110C, stronger effect = lower value",1 (inactive)
same,normalized growth,"locus YER111C, strain swi4, stronger effect = lower value",0.94 (inactive)
same,normalized growth,"locus YER155C, strain BEM2 (second series), stronger effect = lower value",0.987 (inactive)
same,normalized growth,"locus YER155C, strain BEM2, stronger effect = lower value",1.01 (inactive)
same,normalized growth,"locus YER167W, strain BCK2, stronger effect = lower value",0.894 (active)
same,normalized growth,"locus YFR010W, strain ubp6, stronger effect = lower value",0.864 (active)
same,normalized growth,"locus YGL078C, strain dbp3, stronger effect = lower value",0.978 (inactive)
same,normalized growth,"locus YGL086W, strain mad1, stronger effect = lower value",0.799 (active)
same,normalized growth,"locus YGL167C, strain pmr1, stronger effect = lower value",0.916 (inactive)
same,normalized growth,"locus YGL173C, strain kem1, stronger effect = lower value",0.729 (active)
same,normalized growth,"locus YGL227W, strain vid30, stronger effect = lower value",0.988 (inactive)
same,normalized growth,"locus YGL240W, strain doc1, stronger effect = lower value",0.96 (inactive)
same,normalized growth,"locus YGL248W, strain PDE1, stronger effect = lower value",0.787 (active)
same,normalized growth,"locus YGL253W, strain hxk2, stronger effect = lower value",0.878 (active)
same,normalized growth,"locus YGR078C, strain PAC10, stronger effect = lower value",0.991 (inactive)
same,normalized growth,"locus YGR135W, strain pre9, stronger effect = lower value",0.799 (active)
same,normalized growth,"locus YGR252W, strain gcn5, stronger effect = lower value",0.997 (inactive)
same,normalized growth,"locus YHR013C, strain ard1, stronger effect = lower value",0.83 (active)
same,normalized growth,"locus YHR027C, strain rpn1, stronger effect = lower value",0.734 (active)
same,normalized growth,"locus YHR030C, strain SLT2, stronger effect = lower value",0.891 (active) and 0.969 (inactive)
same,normalized growth,"locus YHR079C, strain IRE1 (second series), stronger effect = lower value",0.957 (inactive)
same,normalized growth,"locus YHR079C, strain IRE1, stronger effect = lower value",0.956 (inactive)
same,normalized growth,"locus YHR094C, strain hxt1, stronger effect = lower value",0.974 (inactive)
same,normalized growth,"locus YHR129C, strain ARP1, stronger effect = lower value",0.903 (active)
same,normalized growth,"locus YHR142W, strain chs7, stronger effect = lower value",0.894 (inactive)
same,normalized growth,"locus YHR200W, strain rpn10, stronger effect = lower value",0.88 (active)
same,normalized growth,"locus YIL066C, strain RNR3, stronger effect = lower value",0.609 (active)
same,normalized growth,"locus YIL073C, strain SPO22, stronger effect = lower value",0.319 (active)
same,normalized growth,"locus YIL125W, strain kgd1, stronger effect = lower value",0.948 (inactive)
same,normalized growth,"locus YIR030C, strain dcg1, stronger effect = lower value",0.992 (inactive)
same,normalized growth,"locus YJL092W, strain hpr5, stronger effect = lower value",0.945 (inactive)
same,normalized growth,"locus YJL095W, strain BCK1 (second series), stronger effect = lower value",0.933 (inactive)
same,normalized growth,"locus YJL095W, strain BCK1, stronger effect = lower value",1 (inactive) and 0.958 (inactive)
same,normalized growth,"locus YJL115W, strain asf1, stronger effect = lower value",0.969 (inactive)
same,normalized growth,"locus YJL129C, strain trk1, stronger effect = lower value",0.89 (inactive)
same,normalized growth,"locus YJL134W, strain LCB3, stronger effect = lower value",0.963 (inactive)
same,normalized growth,"locus YJL154C, strain vps35, stronger effect = lower value",0.962 (inactive)
same,normalized growth,"locus YJL164C, strain tpk1, stronger effect = lower value",0.743 (active)
same,normalized growth,"locus YJL166W, strain qcr8, stronger effect = lower value",0.825 (active)
same,normalized growth,"locus YJL168C, strain set2, stronger effect = lower value",0.952 (inactive)
same,normalized growth,"locus YJL187C, strain SWE1 (second series), stronger effect = lower value",0.99 (inactive)
same,normalized growth,"locus YJL187C, strain SWE1, stronger effect = lower value",0.901 (active)
same,normalized growth,"locus YJR043C, strain POL32, stronger effect = lower value",0.752 (active)
same,normalized growth,"locus YJR066W, strain TOR1, stronger effect = lower value",0.924 (inactive)
same,normalized growth,"locus YJR075W, strain HOC1, stronger effect = lower value",0.822 (active) and 0.894 (active)

# Source: PubChem BioAssay AID1159580 (chemical genetic matrix, 2015)
